Screens from PubChem.
The full list was thinned out, with hits kept by preference.
STK33 inh: human STK33 kinase inhibition; inhibition, % at 12.5 µM; ADP-Glo luminescence, MBP substrate; Q9BYT3; 27,000 compounds, 0.44% hits; in the data active = inhibition above about 20%
Target sequence (Q9BYT3 whole entry, looked up): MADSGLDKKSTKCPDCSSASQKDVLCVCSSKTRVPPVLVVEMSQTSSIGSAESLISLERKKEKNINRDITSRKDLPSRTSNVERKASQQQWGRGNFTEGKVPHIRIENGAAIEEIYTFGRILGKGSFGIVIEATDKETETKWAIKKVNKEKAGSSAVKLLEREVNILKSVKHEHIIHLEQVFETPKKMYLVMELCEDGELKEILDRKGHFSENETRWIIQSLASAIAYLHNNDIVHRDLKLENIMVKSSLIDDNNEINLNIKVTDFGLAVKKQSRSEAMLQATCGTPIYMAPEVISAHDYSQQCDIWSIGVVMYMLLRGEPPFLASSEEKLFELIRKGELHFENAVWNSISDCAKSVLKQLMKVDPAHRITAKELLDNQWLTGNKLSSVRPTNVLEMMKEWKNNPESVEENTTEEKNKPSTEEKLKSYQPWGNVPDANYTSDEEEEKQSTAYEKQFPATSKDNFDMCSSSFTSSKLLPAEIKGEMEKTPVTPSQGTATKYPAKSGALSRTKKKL
PD-1 reversal: reversal of PD-1 mediated T-cell inhibition; primary human CD4 T cells, PD-L1 beads, CellTiter-Glo 96 h; activation, % (concentration not given with the values); 29,000 tested, under 10 active; call rule not given here;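 note: 0% = median vehicle wells and 100% = positive control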
NOMO-1 viab: STK33 inhibitor candidate reducing NOMO-1 cell viability; inhibition, % (concentration not given with the values); 37,000 compounds, 7.5% hits; NOMO-1 AML viability, CellTiter-Glo luminescence, 72 h; AID 2330; in the data active = inhibition above about 80%
Active calls of the source: *; nt = no result given.

SMILES	STK33 inh	PD-1 reversal	NOMO-1 viab
Cc1c(Br)c(C(F)(F)F)nn1CC(=O)Nc1cc(Oc2cccnc2)cc([N+](=O)[O-])c1	0	nt	59
C[C@@H]1O[C@@H](Oc2ccc(-c3coc4cc(O[C@@H]5O[C@@H](C)[C@H](O)[C@@H](O)[C@H]5O)ccc4c3=O)cc2)[C@H](O)[C@H](O)[C@H]1O	-3	3	24
C[C@H](CO)N1C[C@H](C)[C@@H](CN(C)C(=O)Nc2cccc3ccccc23)Oc2c(NC(=O)Nc3ccc(C(F)(F)F)cc3)cccc2C1=O	nt	-4	117*
C[C@@H]1CN([C@@H](C)CO)C(=O)c2cc(NC(=O)C3CC3)ccc2O[C@H]1CN(C)Cc1ccc(C(=O)Nc2ccccc2N)cc1	nt	-3	31
CC1CCN(CC(O)COc2c(F)cc(Br)cc2F)CC1 (stereo not drawn)	nt	0	2
CCC(=O)OCC(=O)[C@@]1(OC(=O)CC)[C@H](C)CC2C3C([C@@H](O)C[C@@]21C)[C@@]1(C)C=CC(=O)C=C1C[C@H]3Cl (stereo partly drawn)	0	nt	41
C[C@H]1CN([C@@H](C)CO)C(=O)c2cc(NS(=O)(=O)c3cccs3)ccc2O[C@H]1CN(C)Cc1ccc(C(=O)Nc2ccccc2N)cc1	nt	0	71
C[C@H]1CN([C@@H](C)CO)C(=O)c2cccc(NC(=O)Nc3ccc(C(F)(F)F)cc3)c2O[C@@H]1CN(C)CC1CCCCC1	nt	nt	82*
CC1CCc2c(sc3ncn(CC(=O)Nc4ccccc4C(F)(F)F)c(=O)c23)C1 (stereo not drawn)	0	0	28
C[C@H]1CN([C@@H](C)CO)C(=O)c2cccc(NC(=O)Nc3ccc(F)cc3)c2O[C@@H]1CN(C)Cc1ccc(Cl)c(Cl)c1	nt	nt	109*
Cc1sc2ncnc(NCCCN3CCOCC3)c2c1-c1ccccc1	0	nt	19
CCOc1ccccc1NC(=O)CSc1cc(C)c2cccc(C)c2n1	1	-4	20
CCN(CC)CCn1nnc2c(=O)oc3ccccc3c21	0	nt	19
C[C@@H]1CN([C@H](C)CO)C(=O)Cc2cc(NC(=O)Nc3cccc4ccccc34)ccc2O[C@H]1CN(C)Cc1ccc(Cl)c(Cl)c1	nt	1	21
O=C(COc1ccc(Cl)cc1C1C2=C(CCCC2=O)NC2=C1C(=O)CCC2)Nc1ccc(Cl)cc1	-1	0	116*
C[C@H]1CN([C@@H](C)CO)C(=O)Cc2cc(NC(=O)Nc3ccccc3)ccc2O[C@@H]1CN(C)CC1CCCCC1	3	4	101*
C[C@H](CO)N1C[C@H](C)[C@H](CN(C)Cc2ccc(-c3ccccc3)cc2)Oc2c(NC(=O)C3CC3)cccc2C1=O	nt	-6	50
Cc1ccc(S(=O)(=O)Nc2ccc3c(c2)C(=O)N([C@H](C)CO)C[C@H](C)[C@@H](CN(C)Cc2ccc(Oc4ccccc4)cc2)O3)cc1	nt	0	6
C[C@@H]1CN([C@H](C)CO)C(=O)c2cccc(NC(=O)Nc3ccc(F)cc3)c2O[C@@H]1CN(C)Cc1ccccc1	nt	1	9
O=C(COc1ccccc1[N+](=O)[O-])Nc1ccc2oc(-c3cccc(Br)c3)nc2c1	6	2	25
CC1(C)CC(=O)C(C=NC(CO)(CO)CO)=C(O)C1	nt	1	21
O=C(CSc1nc(-c2ccccc2)c2cc(Cl)ccc2n1)N1N=CCC1c1ccccc1 (stereo not drawn)	7	-1	43
C[C@@H]1CN([C@@H](C)CO)C(=O)c2cccc(NC(=O)C3CCCCC3)c2O[C@H]1CN(C)Cc1ccc(-c2ccccc2)cc1	nt	-4	81*
Cc1nc(SCC(=O)N2CCc3ccccc32)c2c3c(sc2n1)CCCC3	-1	1	-23
CC(C)NS(=O)(=O)c1ccc(OCC(N)=O)cc1	0	1	14
SMILES	STK33 inh	PD-1 reversal	NOMO-1 viab
COC(=O)C(C)Sc1nc(N2CCOCC2)nc(N2CCOCC2)n1 (stereo not drawn)	4	-3	22
CC1CC(=O)c2c(ccc3c2C(=O)c2cccc(O)c2C3O)C1 (stereo not drawn)	3	-7	118*
C[C@@H]1CN([C@H](C)CO)C(=O)c2cccc(NC(=O)Nc3ccc(F)cc3)c2O[C@H]1CN(C)Cc1ccccc1	nt	-6	100*
COc1cc([C@@H]2c3cc4c(cc3[C@H](O)[C@H]3COC(=O)[C@@H]23)OCO4)cc(OC)c1OC	3	nt	108*
CCN(CC)CC(O)Cn1c2c(c3ccccc31)CCCC2=O (stereo not drawn)	1	3	21
COC(=O)c1cc(NC(=O)c2ccco2)cc(C(=O)OC)c1	nt	-1	-8
COc1cc2c3cc1Oc1c(OC)c(OC)cc4c1[C@@H](Cc1ccc(OC(=O)c5ccc([N+](=O)[O-])cc5)c(c1)Oc1ccc(cc1)C[C@@H]3N(C)CC2)N(C)CC4	4	-1	98*
O/N=C1/C2CN3CCN(C2)CC1(Cc1ccccc1)C3	nt	0	35
COc1ccc(S(=O)(=O)NCc2ccccc2)cc1-c1nnc2c3ccccc3c(C)nn12	0	nt	116*
CN1CCN(CC(=O)N2N=C(c3c(-c4ccccc4)c4cc(Cl)ccc4[nH]c3=O)CC2c2ccccc2)CC1 (stereo not drawn)	0	-12	124*
C[C@H](CO)N1C[C@H](C)[C@@H](CN(C)Cc2ccc(Oc3ccccc3)cc2)Oc2ccc(NC(=O)Nc3ccc4c(c3)OCO4)cc2C1=O	nt	0	32
O=C(Nc1ccccc1-c1nc2ccccc2s1)c1ccc(-c2ccccc2[N+](=O)[O-])o1	3	-1	36
C[C@H](CO)N1C[C@H](C)[C@H](CN(C)Cc2ccc(C(=O)Nc3ccccc3N)cc2)Oc2c(NS(=O)(=O)c3cccs3)cccc2C1=O	nt	1	88*
CC(C)(C)c1ccc(C(=O)NCCNc2ccccc2[N+](=O)[O-])cc1	-5	0	33
COC(=O)CNC(=O)c1cc(-c2ccccn2)nc2ccc(Cl)cc12	-1	nt	67
O=C(CSc1nc2ccccc2c(=O)[nH]1)Nc1cccc(I)c1	-1	-2	6
O=C1CC(Sc2nnc(-c3ccccc3O)o2)C(=O)N1c1ccccc1 (stereo not drawn)	-9	-14	122*
C[C@H]1CN([C@@H](C)CO)C(=O)c2cccc(NC(=O)Nc3ccc(F)cc3)c2O[C@@H]1CN(C)Cc1ccccc1	nt	nt	101*
C[C@@H]1CN([C@H](C)CO)C(=O)c2cc(NS(=O)(=O)c3ccc(F)cc3)ccc2O[C@H]1CN(C)Cc1ccc(-c2ccccc2)cc1	2	2	97*
CCc1cc(-c2n[nH]c(C)c2-c2nc(C)cs2)c(O)cc1OCc1ccc([N+](=O)[O-])cc1	1	-3	109*
